According to publication PMC7862700, “An all-to-all approach to the identification of sequence-specific readers for epigenetic DNA modifications on cytosine”:

What was measured:
Assay in all cases: DAPPL (digital affinity profiling via proximity ligation, sequencing); 10 mM Tris-HCl pH 7.5, 50 mM NaCl, 1 mM DTT, 4% glycerol, room temperature, 30 min; GST-TFs on glutathione beads, 16-mer random dsDNA library, 0.1% formaldehyde crosslink after washing; high values mean tight binding
FLI1 = target: T1, FLI1 (Homo sapiens, UniProt Q01543 1-452); details: protein: recombinant; tags: N-terminal GST; dsDNA, one strand shown
T1 sequence: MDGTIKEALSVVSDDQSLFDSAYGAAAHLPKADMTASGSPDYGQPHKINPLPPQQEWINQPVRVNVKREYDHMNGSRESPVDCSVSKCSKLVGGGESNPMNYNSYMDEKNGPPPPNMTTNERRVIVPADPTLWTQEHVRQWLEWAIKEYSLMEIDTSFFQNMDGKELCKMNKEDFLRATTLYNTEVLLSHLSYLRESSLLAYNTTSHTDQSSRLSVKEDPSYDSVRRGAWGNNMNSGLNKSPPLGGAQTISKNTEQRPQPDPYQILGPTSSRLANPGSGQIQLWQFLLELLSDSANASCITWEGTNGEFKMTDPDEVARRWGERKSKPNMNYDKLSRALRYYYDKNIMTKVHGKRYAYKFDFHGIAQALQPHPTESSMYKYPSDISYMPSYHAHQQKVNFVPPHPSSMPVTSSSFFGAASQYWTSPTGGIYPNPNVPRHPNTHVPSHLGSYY
Outline: (§1)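 A tag-only sample was pooled with DNA-barcoded human transcription factors that had been expressed in yeast as GST fusions and captured on glutathione beads. The pools were incubated for 30 min at room temperature with 200 nmole of a random double-stranded 16-mer DNA library in Tris/NaCl/DTT/glycerol buffer, then washed, crosslinked with 0.1% formaldehyde, proximity-ligated (BsaI/T4 ligase, 1 h, 37 °C), PCR-amplified and sequenced on an Illumina NextSeq500. Binding signal is each hexamer's read frequency for a factor divided by its frequency for the tag-only sample.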

ELK1 = target: T2, ELK1 (Homo sapiens, UniProt P19419 1-428); details: protein: recombinant; tags: N-terminal GST; dsDNA, one strand shown
T2 sequence: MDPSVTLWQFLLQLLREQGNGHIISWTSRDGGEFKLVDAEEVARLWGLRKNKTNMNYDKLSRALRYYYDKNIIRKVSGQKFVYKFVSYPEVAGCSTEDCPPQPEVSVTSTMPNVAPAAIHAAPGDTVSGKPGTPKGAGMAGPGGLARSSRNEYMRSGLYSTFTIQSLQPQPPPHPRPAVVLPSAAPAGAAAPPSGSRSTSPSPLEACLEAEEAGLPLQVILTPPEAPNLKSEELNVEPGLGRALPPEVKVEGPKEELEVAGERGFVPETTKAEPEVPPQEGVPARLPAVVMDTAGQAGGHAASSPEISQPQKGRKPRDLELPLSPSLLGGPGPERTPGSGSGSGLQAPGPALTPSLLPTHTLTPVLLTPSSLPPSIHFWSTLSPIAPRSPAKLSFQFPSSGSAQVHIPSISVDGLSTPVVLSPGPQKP
Outline: as §1

GABPA = target: T3, GABPA (Homo sapiens, UniProt Q06546 1-454); details: protein: recombinant; tags: N-terminal GST; dsDNA, one strand shown
T3 sequence: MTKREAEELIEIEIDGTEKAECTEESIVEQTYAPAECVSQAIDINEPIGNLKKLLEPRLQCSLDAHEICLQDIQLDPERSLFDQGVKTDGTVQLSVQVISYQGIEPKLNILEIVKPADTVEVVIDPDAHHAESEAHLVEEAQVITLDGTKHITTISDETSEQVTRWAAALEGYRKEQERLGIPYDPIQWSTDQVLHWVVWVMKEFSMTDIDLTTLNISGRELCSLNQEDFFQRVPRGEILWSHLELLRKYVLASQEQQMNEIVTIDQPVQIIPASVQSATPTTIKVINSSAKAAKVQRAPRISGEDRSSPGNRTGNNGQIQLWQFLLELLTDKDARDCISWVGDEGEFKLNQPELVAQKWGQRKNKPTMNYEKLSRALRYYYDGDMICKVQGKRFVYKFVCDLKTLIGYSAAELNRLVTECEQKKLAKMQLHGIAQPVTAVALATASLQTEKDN
Outline: as §1

ERG = target: T4, ERG (Homo sapiens, UniProt P11308 1-479); details: protein: recombinant; tags: N-terminal GST; dsDNA, one strand shown
T4 sequence: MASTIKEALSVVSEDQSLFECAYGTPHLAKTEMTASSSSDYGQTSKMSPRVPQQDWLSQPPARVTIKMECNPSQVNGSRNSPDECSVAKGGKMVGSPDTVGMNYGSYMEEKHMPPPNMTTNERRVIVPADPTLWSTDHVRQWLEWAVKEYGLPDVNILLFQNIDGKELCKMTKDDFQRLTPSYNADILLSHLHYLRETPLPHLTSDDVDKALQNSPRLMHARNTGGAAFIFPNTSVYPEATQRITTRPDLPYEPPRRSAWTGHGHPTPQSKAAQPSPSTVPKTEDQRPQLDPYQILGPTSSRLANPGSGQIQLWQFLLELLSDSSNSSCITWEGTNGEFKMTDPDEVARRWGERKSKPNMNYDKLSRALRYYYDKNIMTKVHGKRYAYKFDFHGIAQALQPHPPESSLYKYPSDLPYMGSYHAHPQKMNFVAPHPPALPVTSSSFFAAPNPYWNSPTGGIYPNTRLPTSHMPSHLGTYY
Outline: as §1

ELF1 = ELF1 (Homo sapiens, UniProt P32519 1-619); details: protein: recombinant; tags: N-terminal GST; dsDNA, one strand shown
Outline: as §1

EHF = target: T5, EHF (Homo sapiens, UniProt Q9NZC4 1-300); details: protein: recombinant; tags: N-terminal GST; dsDNA, one strand shown
T5 sequence: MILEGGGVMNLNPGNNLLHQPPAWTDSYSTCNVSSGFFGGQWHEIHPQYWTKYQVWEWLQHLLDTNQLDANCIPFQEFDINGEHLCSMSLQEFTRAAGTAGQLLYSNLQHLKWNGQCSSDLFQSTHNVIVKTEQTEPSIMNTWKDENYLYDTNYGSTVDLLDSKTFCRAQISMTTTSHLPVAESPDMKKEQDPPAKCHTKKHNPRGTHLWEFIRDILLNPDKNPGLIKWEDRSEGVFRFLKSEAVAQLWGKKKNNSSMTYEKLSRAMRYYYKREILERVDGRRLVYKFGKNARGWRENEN
Outline: as §1

SPI1 = SPI1 (Homo sapiens, UniProt P17947 1-270); details: protein: recombinant; tags: N-terminal GST; dsDNA, one strand shown
Outline: as §1

SPIB = SPIB (Homo sapiens, UniProt Q01892 1-262); details: protein: recombinant; tags: N-terminal GST; dsDNA, one strand shown
Outline: as §1

ELK3 = target: T6, ELK3 (Homo sapiens, UniProt P41970 1-407); details: protein: recombinant; tags: N-terminal GST; dsDNA, one strand shown
T6 sequence: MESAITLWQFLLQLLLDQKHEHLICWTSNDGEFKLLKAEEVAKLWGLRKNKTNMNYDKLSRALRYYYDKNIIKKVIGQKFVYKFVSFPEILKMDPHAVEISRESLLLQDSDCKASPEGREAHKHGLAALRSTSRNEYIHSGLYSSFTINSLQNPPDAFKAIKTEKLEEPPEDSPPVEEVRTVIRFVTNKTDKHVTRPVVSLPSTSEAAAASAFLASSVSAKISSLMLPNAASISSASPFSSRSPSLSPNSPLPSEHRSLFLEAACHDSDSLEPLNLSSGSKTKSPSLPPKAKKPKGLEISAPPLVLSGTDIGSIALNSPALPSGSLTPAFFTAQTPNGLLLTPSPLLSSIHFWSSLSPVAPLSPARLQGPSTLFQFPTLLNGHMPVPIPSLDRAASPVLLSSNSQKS
Outline: as §1

ETV5 = ETV5 (Homo sapiens, UniProt P41161 1-510); details: protein: recombinant; tags: N-terminal GST; dsDNA, one strand shown
Outline: as §1

HSF1 = HSF1 (Homo sapiens, UniProt Q00613 1-529); details: protein: recombinant; tags: N-terminal GST; chain copies: 3; dsDNA, one strand shown
Outline: as §1

ELF4 = ELF4 (Homo sapiens, UniProt Q99607 1-663); details: protein: recombinant; tags: N-terminal GST; dsDNA, one strand shown
Outline: as §1

ELK4 = target: T7, ELK4 (Homo sapiens, UniProt P28324-2 1-405); details: protein: recombinant; tags: N-terminal GST; dsDNA, one strand shown
T7 sequence: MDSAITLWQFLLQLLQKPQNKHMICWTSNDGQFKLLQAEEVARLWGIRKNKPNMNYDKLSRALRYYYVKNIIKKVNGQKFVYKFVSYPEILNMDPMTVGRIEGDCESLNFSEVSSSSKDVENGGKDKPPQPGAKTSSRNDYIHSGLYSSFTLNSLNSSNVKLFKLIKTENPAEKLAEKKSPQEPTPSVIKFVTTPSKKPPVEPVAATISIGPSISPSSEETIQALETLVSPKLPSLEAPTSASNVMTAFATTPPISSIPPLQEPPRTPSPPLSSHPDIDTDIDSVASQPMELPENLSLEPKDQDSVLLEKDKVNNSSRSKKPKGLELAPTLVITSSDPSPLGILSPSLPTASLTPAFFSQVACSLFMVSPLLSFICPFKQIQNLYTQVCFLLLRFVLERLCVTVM
Outline: as §1

ETV2 = target: T8, ETV2 (Homo sapiens, UniProt O00321 1-342); details: protein: recombinant; tags: N-terminal GST; dsDNA, one strand shown
T8 sequence: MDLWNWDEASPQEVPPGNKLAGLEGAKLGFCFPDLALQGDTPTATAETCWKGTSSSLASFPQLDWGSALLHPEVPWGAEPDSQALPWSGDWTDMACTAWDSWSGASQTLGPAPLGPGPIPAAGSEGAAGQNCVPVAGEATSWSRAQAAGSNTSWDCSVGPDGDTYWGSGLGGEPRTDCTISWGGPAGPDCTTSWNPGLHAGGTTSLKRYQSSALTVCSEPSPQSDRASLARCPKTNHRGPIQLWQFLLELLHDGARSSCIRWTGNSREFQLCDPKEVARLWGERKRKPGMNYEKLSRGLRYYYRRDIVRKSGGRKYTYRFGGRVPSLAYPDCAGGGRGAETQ
Outline: as §1

ELF3 = target: T9, ELF3 (Homo sapiens, UniProt P78545 1-371); details: protein: recombinant; tags: N-terminal GST; dsDNA, one strand shown
T9 sequence: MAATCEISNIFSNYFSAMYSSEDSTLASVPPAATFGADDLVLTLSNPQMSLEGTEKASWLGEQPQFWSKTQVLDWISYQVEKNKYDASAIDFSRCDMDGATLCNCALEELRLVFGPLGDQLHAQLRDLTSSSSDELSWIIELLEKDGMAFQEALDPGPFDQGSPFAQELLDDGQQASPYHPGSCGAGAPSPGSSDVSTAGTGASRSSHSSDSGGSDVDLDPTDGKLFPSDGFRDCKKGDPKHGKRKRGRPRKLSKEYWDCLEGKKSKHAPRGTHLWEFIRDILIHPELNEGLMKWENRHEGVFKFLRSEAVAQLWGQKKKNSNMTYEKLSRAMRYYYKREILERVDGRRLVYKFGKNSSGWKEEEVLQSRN
Outline: as §1

CRX = CRX (Homo sapiens, UniProt O43186 1-299); details: protein: recombinant; tags: N-terminal GST; dsDNA, one strand shown
Outline: as §1

ETV1 = ETV1 (Homo sapiens, UniProt P50549 1-477); details: protein: recombinant; tags: N-terminal GST; dsDNA, one strand shown
Outline: as §1

FEV = target: T10, FEV (Homo sapiens, UniProt Q99581 1-238); details: protein: recombinant; tags: N-terminal GST; dsDNA, one strand shown
T10 sequence: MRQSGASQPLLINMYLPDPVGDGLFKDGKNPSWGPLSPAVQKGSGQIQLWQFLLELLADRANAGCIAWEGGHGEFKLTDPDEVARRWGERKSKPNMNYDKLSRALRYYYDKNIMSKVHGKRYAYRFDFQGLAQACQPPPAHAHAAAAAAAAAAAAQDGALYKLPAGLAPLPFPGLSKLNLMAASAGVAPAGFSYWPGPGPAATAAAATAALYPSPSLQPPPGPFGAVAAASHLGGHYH
Outline: as §1

Sequence of CRX (O43186 whole entry): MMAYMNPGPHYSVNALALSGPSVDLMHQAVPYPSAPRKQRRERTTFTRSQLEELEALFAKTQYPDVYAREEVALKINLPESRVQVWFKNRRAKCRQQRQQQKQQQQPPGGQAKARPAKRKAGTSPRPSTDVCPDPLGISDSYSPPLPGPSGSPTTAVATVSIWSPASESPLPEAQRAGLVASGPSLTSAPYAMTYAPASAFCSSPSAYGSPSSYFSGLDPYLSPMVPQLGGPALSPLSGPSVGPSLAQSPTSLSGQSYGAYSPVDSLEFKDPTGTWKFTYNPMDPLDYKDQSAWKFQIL
Sequence of ELF1 (P32519 whole entry): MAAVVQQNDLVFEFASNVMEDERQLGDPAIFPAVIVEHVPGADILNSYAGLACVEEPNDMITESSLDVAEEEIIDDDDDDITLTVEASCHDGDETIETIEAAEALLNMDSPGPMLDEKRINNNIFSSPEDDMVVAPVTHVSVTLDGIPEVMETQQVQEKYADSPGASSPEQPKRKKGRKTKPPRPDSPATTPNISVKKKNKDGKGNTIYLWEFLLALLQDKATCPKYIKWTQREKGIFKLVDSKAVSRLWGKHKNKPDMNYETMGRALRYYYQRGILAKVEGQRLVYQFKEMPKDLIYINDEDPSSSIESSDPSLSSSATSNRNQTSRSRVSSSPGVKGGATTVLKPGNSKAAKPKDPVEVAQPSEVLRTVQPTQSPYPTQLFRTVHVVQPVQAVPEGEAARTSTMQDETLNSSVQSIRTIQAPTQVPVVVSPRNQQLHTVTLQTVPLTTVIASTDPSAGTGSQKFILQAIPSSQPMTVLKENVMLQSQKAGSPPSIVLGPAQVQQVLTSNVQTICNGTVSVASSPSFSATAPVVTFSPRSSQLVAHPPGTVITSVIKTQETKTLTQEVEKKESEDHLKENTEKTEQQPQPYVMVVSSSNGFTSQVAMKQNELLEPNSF
Sequence of ETV5 (P41161 whole entry): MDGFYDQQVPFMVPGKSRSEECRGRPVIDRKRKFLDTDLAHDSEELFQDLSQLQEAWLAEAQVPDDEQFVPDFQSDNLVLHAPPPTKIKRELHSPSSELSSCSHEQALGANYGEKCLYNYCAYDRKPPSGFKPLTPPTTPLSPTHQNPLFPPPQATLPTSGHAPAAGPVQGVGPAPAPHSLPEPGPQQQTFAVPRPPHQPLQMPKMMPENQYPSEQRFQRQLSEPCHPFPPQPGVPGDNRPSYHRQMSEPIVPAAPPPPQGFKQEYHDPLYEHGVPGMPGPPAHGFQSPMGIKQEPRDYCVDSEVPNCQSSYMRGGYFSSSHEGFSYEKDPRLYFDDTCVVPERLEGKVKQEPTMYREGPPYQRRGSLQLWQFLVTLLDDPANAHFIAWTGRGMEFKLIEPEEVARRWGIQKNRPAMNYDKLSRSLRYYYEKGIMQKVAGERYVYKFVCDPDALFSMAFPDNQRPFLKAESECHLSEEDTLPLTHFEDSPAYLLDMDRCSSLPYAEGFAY
Sequence of ETV1 (P50549 whole entry): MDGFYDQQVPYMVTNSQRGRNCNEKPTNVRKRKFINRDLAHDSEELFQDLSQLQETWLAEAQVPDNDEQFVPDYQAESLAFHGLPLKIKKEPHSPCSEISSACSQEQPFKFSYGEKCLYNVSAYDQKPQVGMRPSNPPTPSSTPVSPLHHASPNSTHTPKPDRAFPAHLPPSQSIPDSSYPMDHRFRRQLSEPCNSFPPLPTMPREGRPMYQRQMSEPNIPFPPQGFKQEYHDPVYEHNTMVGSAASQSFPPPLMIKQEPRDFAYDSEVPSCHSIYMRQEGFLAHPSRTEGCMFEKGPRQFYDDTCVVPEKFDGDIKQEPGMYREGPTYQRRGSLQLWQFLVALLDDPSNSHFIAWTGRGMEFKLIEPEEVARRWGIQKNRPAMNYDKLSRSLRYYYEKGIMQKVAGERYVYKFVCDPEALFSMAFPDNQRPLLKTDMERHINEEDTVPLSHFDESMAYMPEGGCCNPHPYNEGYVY
Sequence of ELF4 (Q99607 whole entry): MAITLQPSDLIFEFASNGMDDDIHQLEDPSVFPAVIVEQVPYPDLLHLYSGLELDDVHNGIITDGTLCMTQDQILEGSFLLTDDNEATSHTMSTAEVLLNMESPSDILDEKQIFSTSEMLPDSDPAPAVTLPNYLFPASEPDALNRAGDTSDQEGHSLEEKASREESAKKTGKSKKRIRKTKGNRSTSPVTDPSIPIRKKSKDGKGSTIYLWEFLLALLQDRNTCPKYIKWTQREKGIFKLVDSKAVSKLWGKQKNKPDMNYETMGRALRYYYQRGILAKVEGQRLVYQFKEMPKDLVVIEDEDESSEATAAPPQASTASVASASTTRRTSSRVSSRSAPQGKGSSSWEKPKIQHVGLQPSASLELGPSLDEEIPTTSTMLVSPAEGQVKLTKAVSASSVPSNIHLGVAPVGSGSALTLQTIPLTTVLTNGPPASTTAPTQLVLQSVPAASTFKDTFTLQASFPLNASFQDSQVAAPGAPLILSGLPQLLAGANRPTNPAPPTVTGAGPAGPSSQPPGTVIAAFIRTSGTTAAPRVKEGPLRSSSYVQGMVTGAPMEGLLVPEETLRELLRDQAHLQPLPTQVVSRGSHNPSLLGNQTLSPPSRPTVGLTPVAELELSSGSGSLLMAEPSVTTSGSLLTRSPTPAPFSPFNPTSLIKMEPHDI
Sequence of SPIB (Q01892 whole entry): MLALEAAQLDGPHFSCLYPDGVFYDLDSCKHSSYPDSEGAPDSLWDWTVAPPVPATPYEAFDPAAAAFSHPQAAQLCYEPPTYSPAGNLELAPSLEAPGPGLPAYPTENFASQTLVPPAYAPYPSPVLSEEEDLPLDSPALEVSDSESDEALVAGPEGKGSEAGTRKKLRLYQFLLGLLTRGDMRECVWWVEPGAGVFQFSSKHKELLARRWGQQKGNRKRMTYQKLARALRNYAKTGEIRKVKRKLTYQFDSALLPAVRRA
Sequence of HSF1 (Q00613 whole entry): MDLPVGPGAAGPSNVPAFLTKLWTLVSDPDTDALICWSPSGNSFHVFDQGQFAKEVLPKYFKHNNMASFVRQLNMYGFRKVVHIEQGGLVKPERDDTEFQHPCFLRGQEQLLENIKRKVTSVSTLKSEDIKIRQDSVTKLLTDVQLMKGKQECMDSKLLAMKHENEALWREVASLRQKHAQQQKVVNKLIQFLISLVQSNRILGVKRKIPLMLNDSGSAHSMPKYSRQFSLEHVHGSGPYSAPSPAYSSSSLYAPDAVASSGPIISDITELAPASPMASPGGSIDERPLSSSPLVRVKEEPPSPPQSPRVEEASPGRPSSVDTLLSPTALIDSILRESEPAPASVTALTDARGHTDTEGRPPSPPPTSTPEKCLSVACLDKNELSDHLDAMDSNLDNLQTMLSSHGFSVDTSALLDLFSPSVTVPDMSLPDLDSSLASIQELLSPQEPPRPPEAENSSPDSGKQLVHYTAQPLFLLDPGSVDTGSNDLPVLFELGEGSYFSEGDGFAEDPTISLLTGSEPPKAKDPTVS

Sequence | binding signal (FLI1) | binding signal (ELK1) | binding signal (GABPA) | binding signal (ERG) | binding signal (ELF1) | binding signal (EHF) | binding signal (SPI1) | binding signal (SPIB) | binding signal (ELK3) | binding signal (ETV5) | binding signal (HSF1) | binding signal (ELF4) | binding signal (ELK4) | binding signal (ETV2) | binding signal (ELF3) | binding signal (CRX) | binding signal (ETV1) | binding signal (FEV)
TTAGGT | 1.11 fold enrichment (6-mer frequency, TF over GST control) | 1.12 fold enrichment (6-mer frequency, TF over GST control) | 1.2 fold enrichment (6-mer frequency, TF over GST control) | 1.08 fold enrichment (6-mer frequency, TF over GST control) | 1.03 fold enrichment (6-mer frequency, TF over GST control) | 1.1 fold enrichment (6-mer frequency, TF over GST control) | 1.02 fold enrichment (6-mer frequency, TF over GST control) | 1.12 fold enrichment (6-mer frequency, TF over GST control) | 1.17 fold enrichment (6-mer frequency, TF over GST control) | 1.12 fold enrichment (6-mer frequency, TF over GST control) | 1.28 fold enrichment (6-mer frequency, TF over GST control) | 1.08 fold enrichment (6-mer frequency, TF over GST control) | 1.26 fold enrichment (6-mer frequency, TF over GST control) | 1 fold enrichment (6-mer frequency, TF over GST control) | 1.15 fold enrichment (6-mer frequency, TF over GST control) | 1.82 fold enrichment (6-mer frequency, TF over GST control) | 1.04 fold enrichment (6-mer frequency, TF over GST control) | –
TTCATA | 1.17 fold enrichment (6-mer frequency, TF over GST control) | 1.16 fold enrichment (6-mer frequency, TF over GST control) | 1.18 fold enrichment (6-mer frequency, TF over GST control) | 1.11 fold enrichment (6-mer frequency, TF over GST control) | 1.19 fold enrichment (6-mer frequency, TF over GST control) | 1.18 fold enrichment (6-mer frequency, TF over GST control) | 1.18 fold enrichment (6-mer frequency, TF over GST control) | 1.23 fold enrichment (6-mer frequency, TF over GST control) | 1.16 fold enrichment (6-mer frequency, TF over GST control) | 1.1 fold enrichment (6-mer frequency, TF over GST control) | 1.05 fold enrichment (6-mer frequency, TF over GST control) | 1.19 fold enrichment (6-mer frequency, TF over GST control) | 1.2 fold enrichment (6-mer frequency, TF over GST control) | 1.06 fold enrichment (6-mer frequency, TF over GST control) | 1.24 fold enrichment (6-mer frequency, TF over GST control) | 1.2 fold enrichment (6-mer frequency, TF over GST control) | 1.24 fold enrichment (6-mer frequency, TF over GST control) | 1.12 fold enrichment (6-mer frequency, TF over GST control)
